CYP2C9 act – human CYP2C9 activators, primary screen, biochemical, luminescence; Cytochrome P450 2C9 (Homo sapiens), P11712; recombinant CYP2C9, luciferin-H conversion; hits give high values; factor 1 = untreated enzyme, 0 = blocked; activation factor at 5 µM; actives 1.4% (n = 96,000); AID 1024, 2008;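 active = activation factor of 2 or more for CYP2C9 at a 5 µM dose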;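 note: 0 = sulfaphenazole-blocked wells and 1 = vehicle-only wells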
Target sequence (P11712 whole entry, looked up): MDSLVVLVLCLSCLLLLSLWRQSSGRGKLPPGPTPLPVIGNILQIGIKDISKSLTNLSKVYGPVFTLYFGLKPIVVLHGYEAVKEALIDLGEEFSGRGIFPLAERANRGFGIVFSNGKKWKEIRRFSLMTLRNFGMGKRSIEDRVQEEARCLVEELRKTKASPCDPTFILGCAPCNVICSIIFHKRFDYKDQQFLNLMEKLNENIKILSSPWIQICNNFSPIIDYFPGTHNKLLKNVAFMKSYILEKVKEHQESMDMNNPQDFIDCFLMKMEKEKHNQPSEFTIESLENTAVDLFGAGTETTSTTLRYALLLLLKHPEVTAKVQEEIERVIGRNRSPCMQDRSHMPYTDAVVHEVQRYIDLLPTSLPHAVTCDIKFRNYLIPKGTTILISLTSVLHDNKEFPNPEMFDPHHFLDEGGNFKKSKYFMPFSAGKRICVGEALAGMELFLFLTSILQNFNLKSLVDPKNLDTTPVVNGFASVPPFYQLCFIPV
CYP2C19 act – human CYP2C19 activators, primary screen, biochemical, luminescence; Cytochrome P450 2C19 (Homo sapiens), P33261; recombinant CYP2C19, luciferin-H EGE luminescence; hits give high values; 0 = fully inhibited enzyme, 1 = untreated enzyme; activation factor at 5 µM; 96,000 tested, under 10 active;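 active = activation factor of at least 2 at 5 µM in the primary screen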;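 note: 0 = wells with 2.5 mM tranylcypromine and 1 = vehicle-only wells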
CYP2C9 inh – blockers of cytochrome P450 2C9 activity – biochemical, luminescence, ADME assay, primary screen | P11712 | CYP2C9 Supersomes, luciferin-H conversion | inhibition, % at 5 µM | actives 20% (n = 96,000);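 active = blocking of liver enzyme CYP2C9 beyond about 50% at 5 µM, limit read from the data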
Cav3 T inh – Cav3.2 calcium influx blockers – cell-based, Fluo-4 calcium fluorescence, FDSS, MLSMR library, primary screen | B-score at 10 µM | Voltage-dependent T-type calcium channel subunit alpha-1H (Homo sapiens), O95180 | Cav3.2-expressing cells; hits give low values | actives 4% (n = 100,000) | AID 449739, 2010;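 active = single-dose well whose peak fluorescence ratio is a statistical outlier from its plate by either plate-standardised score or position-corrected B-score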
CYP2C19 inh – blockers of cytochrome P450 2C19 activity – biochemical, luminescence, ADME assay, primary screen; AID 778, 2007; inhibition, % at 5 µM; actives 21% (n = 96,000); CYP2C19 Supersomes, luciferin-H EGE luminescence, 30 min;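 active = CYP2C19 inhibition above a set limit at 5 µM in the primary screen, cut at about 50% in these data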;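 note: plate controls were negative control wells for no effect and 2.5 mM tranylcypromine positive control for full effect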
The depositor's hits bear a star; / = not tested or not shown. Hits are enriched below; roughly 27% of the tested compounds scored in any of these assays.

SMILES	CYP2C9 act	CYP2C19 act	CYP2C9 inh	Cav3 T inh	CYP2C19 inh
COc1nnc(-c2ccc(N3CCCCC3)c(N)c2)c2ccccc12	/	/	/	-6.89*	/
CC(C)(C)NC(=O)CSc1nnc(C2CC2)n1Cc1ccccc1	0.9	0.9	12.1	0.461	12.7
O=S(=O)(c1ccc(SCCO)nc1)N1CCCC1	1.2	0.6	-19.9	0.599	38.2
COC(=O)c1ccc(C23CC4(C2)[C@H](CN(CC2CCCCC2)[C@@H]4c2ccccc2)C3c2ccccc2)cc1 (stereo partly specified)	/	/	/	-0.61	/
COc1ccc(C(=O)CSc2nnc(CNc3nc(-c4ccccc4)cs3)n2C)cc1	0.4	0.4	61.5*	-5.74*	63.8*
Cn1nc(C(=O)NCc2ccccn2)c2ccccc2c1=O	/	/	/	0.0876	/
Cn1c(NC(=O)c2ccccc2F)cc(=O)n(C)c1=O	1	1	0.1	/	-0.6
CC(=O)N(C(C)=O)C1=C(C#N)C2(CCCCC2)Cc2ccccc21	0.8	0.8	23.9	-6.31*	20.7
COc1ccccc1-c1cc(C(=O)Nc2c(F)cc(F)cc2Br)no1	1.1	1	-9.1	0.218	-3.0
CCOc1ccc(N(CC(=O)NCC(C)C)S(C)(=O)=O)cc1	0.7	0.4	35.0	0.388	60.0*
Cn1c(N)c(S(=O)(=O)NCc2ccccc2)c(=O)n(C)c1=O	/	/	/	0.736	/
CCOCCCN1CN(S(=O)(=O)c2ccc(Cl)cc2)c2nc3ccccc3nc21	0.2	0.5	80.9*	-0.906	54.5*
O=C(CN(C(=O)CSc1nnc(COc2ccccc2)o1)c1ccc(F)cc1)NC1CCCCC1	0.7	0.9	30.5	-2.01	10.0
O=C(c1ccccc1)N1CCN(C(=O)c2ccc(OC(F)(F)F)cc2)CC1	0.9	1	13.3	-0.271	3.3
C#CCn1c(=NC(=O)c2ccc(Br)s2)sc2cccc(OC)c21	1.7	1	-72.3	0.412	1.0
O=C(Nc1cc2c3c(c1)C1CCCC1CN3CC1CCCC21)c1ccccc1 (stereo unspecified)	0.2	0.9	81.0*	-3.8	8.0
Cc1ccc(OCCCn2cc(C#N)c3ccccc32)cc1	/	/	/	0.0381	/
O=C1C(Cl)=C(NCC2CCCO2)C(=O)N1c1cccc(Cl)c1Cl (stereo unspecified)	0.5	0.2	45.6	-1.03	81.7*
CC1CC1C(=O)OCC(=O)NCc1ccc(Cl)cc1Cl (stereo unspecified)	0.7	0	29.7	/	99.5*
CCc1c(C(=O)O)[nH]c2ccc(Br)cc12	0.7	1	26.2	0.213	-2.2
O=C(CCN1Cc2ccccc2C1)c1ccc2c(c1)OCCO2	0.5	0.5	51.5*	1.22	47.8
CC1CCCN(S(=O)(=O)c2ccc(S(=O)(=O)N3CCCN(Cc4ccccc4)C3)cc2)C1 (stereo unspecified)	0.2	0	84.9*	-0.0842	95.3*
Cc1ccccc1NC(=O)CSc1nc2cc3c(cc2cc1C)CCC3	0.5	0.9	51.6*	-0.614	8.4
COc1ccc(C(=O)Nc2cccc(OC(=O)c3ccc(C)c(C)c3)c2)cc1	0.3	0.7	69.9*	/	26.9
Cc1sc(NC(=O)c2ccco2)c(C(c2ccncc2)N2CCOCC2)c1C (stereo unspecified)	0.2	0.3	81.1*	0.94	67.2*
SMILES	CYP2C9 act	CYP2C19 act	CYP2C9 inh	Cav3 T inh	CYP2C19 inh
Nc1c(C(=O)NCc2ccccc2)nnn1Cc1ccccc1	1	0.9	4.1	0.0261	5.6
CC(C(=O)N1c2ccccc2Sc2ccccc21)n1nnc(-c2cccs2)n1 (stereo unspecified)	0.2	0.5	82.8*	-6.99*	50.7*
CCOC(=O)c1c(-c2ccncc2)csc1N	0.3	0.5	66.4*	0.132	49.4
CCCCc1nc(NCCN2CCOCC2)c(C#N)c2c1COC(C)(C)C2	0.3	0.7	69.4*	-0.48	28.3
COc1ccc(C(=O)/C=C/c2ccccc2)c(OC)c1	/	/	/	-1.09	/
CCOC(=O)CN1CCc2c(C)nc3c(-c4ccc(OC)c(OC)c4)cnn3c21	0.9	1.1	12.9	0.743	-5.9
